D2 ag-1: HTS Assay for Allosteric Agonists of the Human D2 Dopamine Receptor: Primary Screen for Agonists. D(2) dopamine receptor (Homo sapiens), P14416. HEK293 T-REx D2 cells, calcium flux agonist mode. activation, % at 2 µM. 0.53% of 340,000 active;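 active means activation over 3 SD above normal in the single-dose calcium agonist read, cut at about 30% in these data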; further: 0% is about no effect
Target sequence (P14416 whole entry, looked up): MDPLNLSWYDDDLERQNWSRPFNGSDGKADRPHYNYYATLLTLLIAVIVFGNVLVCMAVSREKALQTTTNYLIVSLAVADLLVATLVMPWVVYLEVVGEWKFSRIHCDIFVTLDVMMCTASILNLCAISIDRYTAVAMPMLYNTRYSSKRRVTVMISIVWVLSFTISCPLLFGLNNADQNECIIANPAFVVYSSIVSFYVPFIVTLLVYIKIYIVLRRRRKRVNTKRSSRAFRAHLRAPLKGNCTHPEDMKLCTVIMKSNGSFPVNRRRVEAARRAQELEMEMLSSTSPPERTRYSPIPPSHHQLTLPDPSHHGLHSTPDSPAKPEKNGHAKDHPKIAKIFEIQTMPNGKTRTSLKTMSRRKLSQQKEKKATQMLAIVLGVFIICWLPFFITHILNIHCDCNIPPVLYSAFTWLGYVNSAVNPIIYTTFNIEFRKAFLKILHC
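Tetracycline-induced HEK293 Trex cells with D2 receptor force-coupled to calcium signaling, plated overnight at 30 C and loaded with no-wash calcium dye. Calcium flux read kinetically for 180 s after compound addition; responses flag agonists.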
D2 antagonist: HTS Assay for Allosteric Antagonists of the Human D2 Dopamine Receptor: Primary Screen for Antagonists. D(2) dopamine receptor (Homo sapiens), P14416. HEK293 TREx D2 cells, calcium flux, dopamine EC80. inhibition, % at 10 µM. 2% of 340,000 active. AID 485344, 2010; in the data active means inhibition above about 30%; inactive means below that, where a call was filed; further: 0% is about no effect
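Calcium mobilization kinetics were recorded at 1 s intervals in tetracycline-induced HEK293 T-REx D2 cells, first for 180 s after compound addition and then 180 s after EC80 dopamine.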
D2 ag-2: Beta-Arrestin HTS for Positive Allosteric Modulators of the Human D2 Dopamine Receptor: Agonists; 0.084% of 360,000 active; AID 624465, 2012; activation, % (no concentration beside the values); DiscoveRx PathHunter D2 beta-arrestin, luminescence, 90 min; 100% = 57 uM dopamine signal; in the data active means activation above about 40%
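Agonist mode: compounds alone added to overnight-plated D2 PathHunter cells for 90 min at 37 C, with 57 uM final dopamine (EC100) defining full response. Beta-arrestin recruitment detected by chemiluminescent reagent, read after 1 h at ambient temperature.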
D2 PAM-1: Beta-Arrestin HTS for Positive Allosteric Modulators of the Human D2 Dopamine Receptor: Potentiators | D(2) dopamine receptor (Homo sapiens), P14416 | 0.23% of 360,000 active | DiscoveRx D2 beta-arrestin cells, luminescence, 90 min; 100% = 57 uM dopamine signal | potentiation, % (test concentration not listed); in the data active means potentiation above about 50%
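D2 cells co-treated with compound plus 50 nM dopamine (EC20) for 90 min at 37 deg C to detect potentiation. Beta-arrestin recruitment was read as enzyme-fragment luminescence after 1 h at ambient temperature. Full response was set by 57 uM dopamine.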
D2 PAM-2: HTS Assay for Positive Allosteric Modulators of the Human D2 Dopamine Receptor: Primary Screen for Potentiators; D(2) dopamine receptor (Homo sapiens), P14416; HEK293 T-REx D2, calcium flux, EC20 dopamine potentiation; potentiation, % at 10 µM; 0.34% of 340,000 active; AID 485347, 2010;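 active means potentiation over 3 SD above the plate norm, cut at about 30% in these data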; further: 0% is about no effect
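Using a no-wash calcium dye in inducible, force-coupled HEK293 Trex cells expressing D2, we tracked fluorescence each second for 180 s after compound, then for 180 s after EC20 dopamine to detect augmented signalling.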
Active calls of the source: *; . = no result given; ! = a repeat was not active. Shown are actives, neighbours in structure and some others; about 2.4% of the full set was active somewhere.

SMILES	D2 ag-1	D2 antagonist	D2 ag-2	D2 PAM-1	D2 PAM-2
CCCN1CNc2c(c(=O)[nH]c(=S)n2-c2ccccc2Cl)C1	-0.3	2.6	-4.4	2.2	67.6*
COc1cccc2sc(N3CCN(C(=O)c4ccc([N+](=O)[O-])o4)CC3)nc12	0.5	-1.7	10.1	21.2	-7.5
CCOC(=O)C1=CCN(S(=O)(=O)c2ccc(Br)cc2)C1c1ccccc1 (stereo unspecified)	.	.	-2.6	-4.3	.
O=C(Nc1cccc(S(=O)(=O)N2CCOCC2)c1)C1CCN(S(=O)(=O)c2ccccc2)CC1	0.1	-16.2	-2.1	-2.2	-12.0
Cc1ccc(CNC(=O)C2CCN(S(=O)(=O)c3cccc4nonc34)CC2)cc1	0.5	-4.8	-2.0	4.2	-2.4
Cc1cc(C)c(C)c(OCCOCCN2CCN(C)CC2)c1	-1.1	-11.9	-5.3	-23.1	2.9
COC(=O)c1ccc(NC(=O)CSc2n[nH]c(CC(C)C)n2)cc1	-2.0	.	.	.	-0.3
Cc1oc2cc3oc(=O)c(CCC(=O)NCCc4ccccc4F)c(C)c3cc2c1C	-1.3	.	.	.	3.0
COc1ccc(CCN(C)C(=O)CCNS(=O)(=O)c2ccccc2C(F)(F)F)cc1OC	0.1	34.7*	-1.1	6.1	6.6
CC(C)=C(C#N)c1nc2ccccc2s1	1.1	-23.6	-3.8	-1.1	-2.8
CN1CCN(c2ccc(NS(=O)(=O)c3ccc(Cl)cc3)cn2)CC1	-1.3	32.7*	-1.6	-7.6	-5.4
Cc1cc(C)n2nc(C(=O)OCC(=O)Nc3ccc(C)c(F)c3)nc2n1	.	.	2.3	-6.4	.
CCNC(=S)N(CCc1c(C)[nH]c2ccc(Cl)cc12)Cc1cccnc1	17.8	2.7	2.6	-10.0	-3.5
CC(Sc1cn(CCNC(=O)c2ccccc2F)c2ccccc12)c1ccccc1 (stereo unspecified)	0.1	.	.	.	6.2
Cc1cc(=O)oc2cc(OCC(=O)N3CCOCC3)ccc12	-0.1	1.9	-6.1	-9.5	48.5*
O=C(NC1CC(=O)N(c2cccc(F)c2)C1)C1CC1 (stereo unspecified)	.	.	.	.	-4.8
CCCCN(C(=O)c1c(CC)noc1C)c1c(N)n(CC(C)C)c(=O)[nH]c1=O	0.3	2.3	1.7	15.3	-8.0
O=C(Cc1nc2ccccc2[nH]1)c1ccc(Cl)cc1	0.6	-19.4	-2.3	-3.2	44.1*
COc1cc(N)c(Cl)cc1C(=O)OCC(=O)NCc1cccs1	.	.	-0.9	-4.6	.
Cc1ccc(S(=O)(=O)NC(=O)NN2CCCCCC2)cc1	1.9	34.4*	-4.6	-12.2	3.5
Cc1ccc(-n2ncc(C(=O)N3CCCCC3)c2C2CCN(C(=O)OC(C)(C)C)CC2)c(C)c1	-0.5	.	.	.	-0.3
CC1CN(CC(=O)c2c(N)n(Cc3ccccc3)c(=O)n(C)c2=O)CC(C)O1 (stereo unspecified)	1.6	35.8*	-1.4	0.7	6.0
CCc1ccc(-c2nc(CS(=O)CC(=O)NCCCN3CCC(C)CC3)c(C)o2)cc1 (stereo unspecified)	0.4	30.3*	-6.9	-24.0	-9.2
CCC(=O)N1CCc2cc(S(=O)(=O)CCC(=O)NC3CCCCC3)ccc21	1.5	-2.2	-0.4	-4.7	4.5
CC(=O)c1ccc(N2CCN(CC(O)COC(c3ccccc3)c3ccccc3)CC2)cc1 (stereo unspecified)	-0.8	-17.1	-0.9	-12.2	37.1*
SMILES	D2 ag-1	D2 antagonist	D2 ag-2	D2 PAM-1	D2 PAM-2
COc1cc(CN2CCN(CCc3ccccc3)C(CCO)C2)cc(OC)c1 (stereo unspecified)	0.1	18.8	-7.3	-50.3	-15.8
CCOc1c(Cl)cc(C(=O)NCCN2CCCCC2)cc1Cl	-0.2	33.7*	1.5	-16.8	-8.6
O=C(Nc1ccc(Cl)cc1)NC1CCCCC1Cc1ccco1 (stereo unspecified)	2.8	-13.1	-4.9	-5.1	-7.9
COc1ccc(S(=O)(=O)N2CCCCCC2)cc1C(=O)N(C)Cc1c(F)cccc1Cl	0.5	-15.8	0.7	0.5	16.7
O=C(O)c1cccc(S(=O)(=O)N2CCN(Cc3ccc4c(c3)OCO4)CC2)c1	-0.1	3.3	0.1	-0.2	5.5
COc1ccc(Nc2ncc3c(n2)CCN(Cc2ccc(Br)s2)C3)c(OC)c1	.	.	.	.	-4.6
Cc1noc(C)c1S(=O)(=O)N(C)C[C@@H]1OCc2cnnn2CCCC(=O)N([C@H](C)CO)C[C@@H]1C	.	.	-8.7	7.2	.
Cc1nnc(SCC(=O)NC2CCCC2)n1C(C)C	0.2	-6.0	1.8	2.2	15.1
COc1ccc(OC)c(NC(=O)NCc2ccc(F)cc2)c1	0.8	38.9*	-0.1	-18.2	-16.1
O=C(Nc1cccc(C(F)(F)F)c1)c1ccc(Cn2cc(Br)cn2)o1	1.8	35.5*	-3.1	-30.3	-17.4
O=C(CSc1nccn1Cc1ccc(F)cc1)NCc1ccco1	0.8	.	.	.	-6.2
CC1CCCN(S(=O)(=O)c2ccc(C(=O)Nc3nnc(-c4ccccn4)o3)cc2)C1 (stereo unspecified)	0.1	34.6*	2.4	-7.7	10.3
COc1cc(CC2COC(c3ccc(O)c(OC)c3)C2COC(C)=O)ccc1O (stereo unspecified)	0.5	44.7*	-8.0	-24.5	17.0
CNC(=O)c1cnc2sc(N3CCC(C)CC3)nn2c1=O	0.4	.	.	.	1.9
Cc1nc2cc(NC(=O)c3cccc(S(C)(=O)=O)c3)ccc2o1	0.4	33.4*	-0.6	-5.9	-16.9
CCOc1ccc(N2C(=O)CC(NC3CCCCNC3=O)C2=O)cc1 (stereo unspecified)	-0.3	45.3*	-2.6	-10.6	-6.1
O=S(=O)(c1ccc(NC(=S)NCc2ccc(F)cc2)cc1)N1CCOCC1	5.1	-2.2	1.7	23.1	-11.9
COC(=O)c1ccc(C2Nc3c(C)cc(C)cc3C3C=CCC32)cc1 (stereo unspecified)	.	.	.	.	9.9
O=C1CN=C(Nc2ccccc2Cl)N1c1ccccc1	1.5	36.4*	-5.3	1.3	-5.2
Cc1nnc(NC(=O)CCn2c(=O)oc3ccccc32)s1	0.3	8.9	1.1	-6.4	-22.6
CCCC(=O)C1=C(c2ccc(C)cc2)N(C(=O)CCC)n2cnnc2S1	0.0	.	.	.	-10.4
COc1cc(NC(=O)c2cnn3c(C(F)F)cc(C4CC4)nc23)c(OC)cc1Cl	0.5	3.4	-2.0	-2.7	-2.0
CC(=O)N1CCOc2ccc(S(=O)(=O)N3CCC(C(=O)Nc4cc(C)cc(C)c4)CC3)cc21	-0.8	52.0*	-1.7	-23.4	-12.3

Compound activity from PubChem BioAssay.
